target: Epidermal growth factor receptor (Homo sapiens) (UniProt P00533); assay: EGFR binders on small-molecule microarrays, primary screen, biochemical, small-molecule microarray, 635 nm fluorescence (AID 1104); conditions: EGFR binding, higher = more signal;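 further: score merges 667 nm emission intensity with spot signal to noise over triplicate slides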
Sequence (P00533 whole entry, looked up): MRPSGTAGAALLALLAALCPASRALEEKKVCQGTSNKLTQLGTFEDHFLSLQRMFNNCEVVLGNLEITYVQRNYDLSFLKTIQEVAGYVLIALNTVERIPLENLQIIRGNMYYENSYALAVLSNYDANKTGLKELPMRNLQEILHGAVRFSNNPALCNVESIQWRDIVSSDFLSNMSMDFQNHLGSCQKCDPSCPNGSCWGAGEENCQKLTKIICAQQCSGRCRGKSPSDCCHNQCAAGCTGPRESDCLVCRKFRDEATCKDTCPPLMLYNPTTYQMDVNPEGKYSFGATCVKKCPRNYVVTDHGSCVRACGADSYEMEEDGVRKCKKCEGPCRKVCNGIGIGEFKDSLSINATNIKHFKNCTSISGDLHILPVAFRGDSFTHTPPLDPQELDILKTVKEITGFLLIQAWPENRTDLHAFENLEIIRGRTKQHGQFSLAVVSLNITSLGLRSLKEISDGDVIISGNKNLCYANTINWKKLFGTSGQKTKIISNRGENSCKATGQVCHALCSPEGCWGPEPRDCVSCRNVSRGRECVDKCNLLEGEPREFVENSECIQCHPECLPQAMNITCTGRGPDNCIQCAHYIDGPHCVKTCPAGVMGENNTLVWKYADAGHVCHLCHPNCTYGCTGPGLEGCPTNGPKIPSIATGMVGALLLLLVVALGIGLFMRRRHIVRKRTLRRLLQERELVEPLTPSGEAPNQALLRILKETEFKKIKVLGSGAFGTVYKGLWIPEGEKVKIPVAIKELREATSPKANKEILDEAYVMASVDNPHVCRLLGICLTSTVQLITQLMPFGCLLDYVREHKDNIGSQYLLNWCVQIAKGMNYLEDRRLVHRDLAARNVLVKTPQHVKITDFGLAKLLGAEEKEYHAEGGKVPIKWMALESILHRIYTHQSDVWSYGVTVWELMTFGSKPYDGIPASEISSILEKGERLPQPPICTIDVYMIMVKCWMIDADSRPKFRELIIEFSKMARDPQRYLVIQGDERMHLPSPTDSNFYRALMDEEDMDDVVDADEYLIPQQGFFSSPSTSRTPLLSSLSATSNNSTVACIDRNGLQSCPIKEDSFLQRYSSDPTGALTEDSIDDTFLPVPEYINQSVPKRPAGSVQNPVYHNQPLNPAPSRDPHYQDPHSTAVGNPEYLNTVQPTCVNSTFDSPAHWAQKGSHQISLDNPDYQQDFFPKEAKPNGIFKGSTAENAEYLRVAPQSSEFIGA

Structure (SMILES)	composite z-score
CCCNC(=O)OC[C@H]1O[C@H](CCON=C[C@@H](NS(=O)(=O)c2ccc(C)cc2)[C@H](C)C=CCC(=O)OC)C=C[C@@H]1Oc1ccc(OC)cc1	-0.147
C#CCCCON=C1C[C@@H](O)[C@@H](O)[C@@H]2[C@@H]3C(=O)N(C[C@@H]4CCCO4)C(=O)[C@@H]3CC[C@H]12	0.451
CC(C)CON=C1C[C@@H](O)[C@@H](O)[C@@H]2[C@@H]3C(=O)N(c4ccc(F)cc4F)C(=O)[C@@H]3CC[C@@H]12	0.321
O=C1C=C[C@@H](O)[C@@H]2[C@@H]3C(=O)N(Cc4ccccc4)C(=O)[C@@H]3CC[C@@H]12	0.552
CC1(C)O[C@H]2OC([C@H](O)CON3C(=O)c4ccccc4C3=O)[C@H](O)[C@H]2O1 (some centres not stated)	0.237
C[C@H]1CC[C@H]2C(=O)OC(COc3ccc(C(C)(C)C)cc3)CN2[C@@H]1c1ccc(Br)cc1 (some centres not stated)	-0.128
CC1(C)O[C@H]2O[C@H]([C@H](O)CON=C3[C@H]4CCn5c(=O)n(-c6ccccc6)c(=O)n5[C@H]4[C@H](O)[C@@H]4O[C@H]34)[C@H](O)[C@H]2O1	0.249
CC(C)=CCCC(C)=CCON=C1C[C@@H](O)[C@@H](O)[C@@H]2[C@@H]3C(=O)N(c4cccc(Oc5ccccc5)c4)C(=O)[C@@H]3CC[C@H]12	0.348
CCOC(=O)[C@H](Cc1ccccc1)NC(=O)CCC1CC(OC(=O)NCc2cccc3ccccc23)CC2(CCCC(COC(=O)NCc3ccc4c(c3)OCO4)O2)O1 (some centres not stated)	0.179
CCCC[C@H]1CN2[C@@H](CC[C@@H](C)[C@@H]2c2ccc(Br)cc2)C(=O)O1	0.457
CCOC(=O)[C@H](CC(C)C)NC(=O)CCC1CC(OC(=O)NCc2ccc3c(c2)OCO3)CC2(CCCC(COC(=O)NCCOc3ccccc3)O2)O1 (some centres not stated)	0.224
CCOC(=O)NN=C1C[C@@H](O)[C@@H](O)[C@@H]2[C@@H]3C(=O)N(CC)C(=O)[C@@H]3CC[C@H]12	0.283
COc1ccc(COC(=O)NN=C2C[C@@H](O)[C@@H](O)[C@@H]3[C@@H]4C(=O)N([C@@H](C)c5ccccc5)C(=O)[C@@H]4CC[C@@H]23)cc1	0.362
CCN1C(=O)[C@H]2[C@H]3[C@H](O)[C@H](O)CC(=NO[C@H](C)c4cn([C@@H]5COC[C@H]5O)nn4)[C@@H]3CC[C@H]2C1=O	0.219
C[C@@H]1CC[C@H]2C(=O)O[C@@H](COc3ccc(C(C)(C)C)cc3)CN2[C@H]1c1ccc(Br)cc1	-0.0032
CO[C@H]1COC(=O)CC=C[C@@H](C)COC(=O)[C@H]2CCCN2C(=O)CC=C[C@H]1C	1.29
CC(CCN1CCCc2nc(C)c(C)cc21)=NO[C@@H](C)c1cn([C@H](CO)Cc2ccccc2)nn1	0.666

Reference: PubChem BioAssay
